Entries with a potency or affinity are not part of this list.

As a reminder, the Inhibition is the drop in the measured response relative to a control, in per cent.

One assay has as its system Klebsiella pneumoniae. Conditions: Concentration 32 ug.mL-1; ASSAY_TEST Inhibition of Bacterial Growth; detection method Absorption (OD600); MEDIA CAMHB; plate type 384well; NBS; CORNING #3640; time 18 hr.
`CSC1=NC(=Cc2ccccc2)C(=O)N1C`: the Inhibition is reported as -0.86%.
`CN(C)c1nc2nc3c(c(N)c2c(-c2ccccc2)c1C#N)CCCC3`: the Inhibition is 5.15%.
With `C/C(Cc1ccccc1)=N/NC(=O)c1c[nH]c2ccc(O)cc12`, the Inhibition was 5.8%.
The same measure, in the same setting: with `CCCC(C)NNC(=O)c1cc2ccccc2[nH]1` (stereo not given) the figure was -0.18%; with `CCCCCCC(C)NNC(=O)c1cc2ccccc2[nH]1` (stereo not given), -31.72%.
Same read-out and setting: with `N#CC1=C(Cl)Oc2ccc3ccccc3c2C1c1ccccc1` (stereo not given) the figure was 13.06%; with `Cc1[nH]c2ccc(OCc3ccccc3)cc2c1C(=O)NN`, 5.83%.
Still for that read-out and setting: then `CN(C)c1nc(N)c(C#N)c(-c2ccccc2)c1C#N`, with -2.21%; and `Cn1c(CO)cc2cc(OCCCC3CCN(Cc4ccccc4)CC3)ccc21`, with -2.86%.
In the case of `CC(=O)O[C@H]1CC[C@H](NC(=O)c2ccccc2)CC1`, the Inhibition worked out at 10.24%.
On the same count and under the same terms, with `C#CC[n+]1ccccc1N.[Br-]` the figure was -10.26%; with `Cc1nc2c(cc1C#N)c(N)nn2C`, 19.03%.
Same read-out and setting: then `N#Cc1c(N)nc(NCCCC2CCN(Cc3ccccc3)CC2)c(C#N)c1-c1ccccc1`, with 32.61%; and `Nc1c2c(nc3c1CC(c1c(Cl)cccc1Cl)C(=O)N3)CCCC2` (stereo not given), with 0.93%; and `O=C(NNCc1ccco1)c1cc2ccccc2[nH]1`, with 1.78%.
The same measure, in the same setting: with `COc1ccc(-c2cc(-c3cc4ccc(F)cc4nc3Cl)cc(=O)[nH]2)cc1` the figure was -16.09%.
Consider `O=C1OC(c2ccccc2)=NC1=Cc1ccc([N+](=O)[O-])cc1`, for which the Inhibition was determined as 9.13%.
As to `C#CCN(C)Cc1cc2cc(OCCCC3CCN(Cc4ccc(C#N)cc4)CC3)ccc2n1C`, the Inhibition was 2.67%.
Still for that read-out and setting: with `CNC(=O)c1cc2cc(OCc3ccccc3)ccc2n1C` the figure was 4.29%; with `N#Cc1c(N)nc(NCCC2CCN(Cc3ccccc3)CC2)c(C#N)c1-c1ccccc1`, 5.9%; with `C#CCN(C)c1nc(N(C)CC#C)c(C#N)cc1C#N`, 11.71%.
On to `CC(=O)Oc1ccc(C=C2N=C(c3ccccc3)OC2=O)c(OC(C)=O)c1`, for which the Inhibition came to 2.13%.
As for `CCOc1nc2nc(C)c(C=C3CCN(Cc4ccccc4)CC3)cc2c(-c2ccccc2)c1C#N`, the Inhibition is 20.16%.
On the same count and under the same terms, then `C#CCN(C)c1nc(NCC2CCN(Cc3ccccc3)CC2)c(C#N)c(-c2ccccc2)c1C#N.Cl`, with 9.81%; and `CS(=O)(=O)O[C@H]1CC[C@H](OS(C)(=O)=O)CC1`, with 13.68%.
Take `CN(C)c1nc(Cl)c(C#N)c(-c2ccccc2)c1C#N`: the Inhibition stood at 5.58%.
On the same count and under the same terms, with `COc1cccc(C2C(C#N)=C(N)Oc3[nH]nc(C)c32)c1` (stereo not given) the figure was 26.54%; with `Cl.OCC1CCN(Cc2ccccc2)CC1`, 15.06%; with `COc1cc(C2CC2(N)C(=O)O)ccc1O` (stereo not given), 3.5%.
Still for that read-out and setting: then `COC(=O)/C(=C/c1ccc(O)cc1)NC(=O)c1ccccc1`, with -14.62%; and `N#Cc1cc(C#N)c(N2CCCC2)nc1N`, with 16.35%; and `COc1nc2ccccc2cc1C=O`, with -3.66%.
On the same count and under the same terms, then `CNCc1cc2ccccc2n1C.Cl`, with 8.53%; and `Cl.Nc1c2c(nc3c1C(c1c(Cl)cccc1Cl)c1ccc4ccccc4c1O3)CCCC2` (stereo not given), with 3.98%.
Regarding `Cc1ccc2nc(Cl)c(/C=N/OCc3ccccc3)cc2c1`, the Inhibition was 9.15%.
The same measure, in the same setting: with `N#Cc1cc(C#N)c(NCCCC2CCN(Cc3ccccc3)CC2)nc1N` the figure was 10.46%.
With `O=C1NC(=S)N/C1=C\c1c[nH]c2ccccc12`, the Inhibition was 4.51%.
Still for that read-out and setting: then `Cl.NC1(C(=O)O)CC1c1cccc(Cl)c1` (stereo not given), with 18.53%; and `CCOC(N)=CC#N`, with -6.69%; and `COc1ccc(C2c3c(ccc4ccccc34)OC(=NBr)C2(Br)C#N)cc1` (stereo not given), with 26.17%.

The subject of the next assay is Candida albicans. The conditions noted are these: 32 ug/mL.
Regarding `CSC1=NC(=Cc2ccccc2)C(=O)N1C`, the Inhibition is 3.12%.
`CN(C)c1nc2nc3c(c(N)c2c(-c2ccccc2)c1C#N)CCCC3`: the Inhibition stood at 1.47%.
Still for that read-out and setting: with `C/C(Cc1ccccc1)=N/NC(=O)c1c[nH]c2ccc(O)cc12` the figure was 0.37%; with `CCCC(C)NNC(=O)c1cc2ccccc2[nH]1` (stereo not given), 0.67%; with `CCCCCCC(C)NNC(=O)c1cc2ccccc2[nH]1` (stereo not given), 3.47%.
`N#CC1=C(Cl)Oc2ccc3ccccc3c2C1c1ccccc1` (stereo not given): the Inhibition amounted to 2.47%.
On the same count and under the same terms, with `Cc1[nH]c2ccc(OCc3ccccc3)cc2c1C(=O)NN` the figure was 1.23%; with `CN(C)c1nc(N)c(C#N)c(-c2ccccc2)c1C#N`, 0.74%.
For `Cn1c(CO)cc2cc(OCCCC3CCN(Cc4ccccc4)CC3)ccc21`, the Inhibition is 2.07%.
The same measure, in the same setting: with `CC(=O)O[C@H]1CC[C@H](NC(=O)c2ccccc2)CC1` the figure was 3.3%.
On the same count and under the same terms, then `C#CC[n+]1ccccc1N.[Br-]`, with 1.82%; and `Cc1nc2c(cc1C#N)c(N)nn2C`, with 3.97%; and `N#Cc1c(N)nc(NCCCC2CCN(Cc3ccccc3)CC2)c(C#N)c1-c1ccccc1`, with 1.5%.
Still for that read-out and setting: with `Nc1c2c(nc3c1CC(c1c(Cl)cccc1Cl)C(=O)N3)CCCC2` (stereo not given) the figure was -0.19%; with `O=C(NNCc1ccco1)c1cc2ccccc2[nH]1`, -0.84%.
`COc1ccc(-c2cc(-c3cc4ccc(F)cc4nc3Cl)cc(=O)[nH]2)cc1`: the Inhibition turned out to be 1.94%.
On the same count and under the same terms, then `O=C1OC(c2ccccc2)=NC1=Cc1ccc([N+](=O)[O-])cc1`, with -1.46%; and `C#CCN(C)Cc1cc2cc(OCCCC3CCN(Cc4ccc(C#N)cc4)CC3)ccc2n1C`, with 4.18%; and `CNC(=O)c1cc2cc(OCc3ccccc3)ccc2n1C`, with 3.06%.
Still for that read-out and setting: with `N#Cc1c(N)nc(NCCC2CCN(Cc3ccccc3)CC2)c(C#N)c1-c1ccccc1` the figure was 4.31%; with `C#CCN(C)c1nc(N(C)CC#C)c(C#N)cc1C#N`, 2.14%; with `CC(=O)Oc1ccc(C=C2N=C(c3ccccc3)OC2=O)c(OC(C)=O)c1`, 3.75%.
On the same count and under the same terms, then `CCOc1nc2nc(C)c(C=C3CCN(Cc4ccccc4)CC3)cc2c(-c2ccccc2)c1C#N`, with 2.44%; and `C#CCN(C)c1nc(NCC2CCN(Cc3ccccc3)CC2)c(C#N)c(-c2ccccc2)c1C#N.Cl`, with -0.67%.
With `CS(=O)(=O)O[C@H]1CC[C@H](OS(C)(=O)=O)CC1`, the Inhibition amounted to 3.52%.
Turning to `CN(C)c1nc(Cl)c(C#N)c(-c2ccccc2)c1C#N`, the Inhibition was found to be 3.09%.
Same read-out and setting: with `COc1cccc(C2C(C#N)=C(N)Oc3[nH]nc(C)c32)c1` (stereo not given) the figure was 0.08%; with `Cl.OCC1CCN(Cc2ccccc2)CC1`, 1.47%; with `COc1cc(C2CC2(N)C(=O)O)ccc1O` (stereo not given), -0.44%.
On the same count and under the same terms, with `COC(=O)/C(=C/c1ccc(O)cc1)NC(=O)c1ccccc1` the figure was 1.73%; with `N#Cc1cc(C#N)c(N2CCCC2)nc1N`, 1.23%.
On the same count and under the same terms, with `COc1nc2ccccc2cc1C=O` the figure was 6.13%; with `CNCc1cc2ccccc2n1C.Cl`, 1.26%.
Turning to `Cl.Nc1c2c(nc3c1C(c1c(Cl)cccc1Cl)c1ccc4ccccc4c1O3)CCCC2` (stereo not given), the Inhibition is -1.11%.
Same read-out and setting: with `Cc1ccc2nc(Cl)c(/C=N/OCc3ccccc3)cc2c1` the figure was 2.45%; with `N#Cc1cc(C#N)c(NCCCC2CCN(Cc3ccccc3)CC2)nc1N`, 0.89%; with `O=C1NC(=S)N/C1=C\c1c[nH]c2ccccc12`, -0.31%.
Consider `Cl.NC1(C(=O)O)CC1c1cccc(Cl)c1` (stereo not given), for which the Inhibition stood at 2.81%.
As for `CCOC(N)=CC#N`, the Inhibition turned out to be 0.84%.
The same measure, in the same setting: with `COc1ccc(C2c3c(ccc4ccccc34)OC(=NBr)C2(Br)C#N)cc1` (stereo not given) the figure was 10.1%.

The record behind these values is ChEMBL document CHEMBL4513135, “CO-ADD screening of IQOG CSIS (Spain) compounds”.
